Only a selection was taken, and hits are over-represented in it overall.
Shiga inhibitor: A qHTS for Small Molecule Inhibitors of Shiga Toxin. Vero cells, Shiga toxin protein synthesis inhibition reporter. inhibition, % at 38.7 µM. AID 2315, 2010. 290,000 compounds, 9.2% hits; in the data active = inhibition mostly above about 28%, no sharp cut-off; inactive = mostly below about 43%; also: 0% is about no effect
AMA1-RON2 inh: qHTS for Inhibitors of AMA1-RON; Towards Development of Antimalarial Drug Lead: Primary Screen; Potency, µM (doses to about 58.2 µM), without a hit: top-dose activity change, negative = inhibition, hits mostly inhibitors; Plasmodium falciparum AMA1 (3D7) - RON2 peptide interaction; AlphaScreen AMA1-biotinylated RON2 peptide binding; 360,000 compounds, 0.2% hits; active = well fitted inhibition curve with a large enough effect; inconclusive = small, poorly fitted or top-dose-only effect; inactive = no such curve, though single readings can be large or run the other way;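 also: potency is read from the fitted curve at half-maximal effect; 0% = vehicle wells and -100% = peptide control; nearly all actives have a fitted effect of over 45% in size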
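AMA1 (3D7) with his tag at 25 nM final met compounds first, then biotinylated RON2 peptide at 25 nM; detection used donor plus acceptor beads, 10 µg/mL apiece, read by AlphaScreen after 30 min at room temperature.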
CHX counter: Cycloheximide Counterscreen for Small Molecule Inhibitors of Shiga Toxin. cell reporter, cycloheximide protein synthesis inhibition counterscreen. max response, %. 300,000 compounds, 12% hits; in the data active = max response mostly above about 13%, no sharp cut-off; inactive = mostly below about 14%; also: read at 38.3 µM for the half of the compounds with a filed dose; 0% is about no effect
Lassa entry inh: qHTS for Inhibitors of binding or entry into cells for Lassa Virus | 300,000 compounds, 1.2% hits | Potency, µM (doses to about 37.9 µM), for inactives: top-dose activity change, negative = inhibition, usual class: inhibitors | Lassa virus pseudotype entry inhibition, cell reporter; calls by dose curve; tested in HEK293 cells; also: potency is read from the fitted curve at half-maximal effect; % is scaled to controls: 0 for no effect and ±100 for the full control effect; nearly all actives have a fitted effect of over 50% in size
Marburg entry inh: qHTS for inhibitors of binding or entry into cells for Marburg Virus; Marburg virus pseudotyped entry inhibition, cell reporter; AID 540276, 2011; 300,000 compounds, 1.8% hits; Potency, µM (highest dose often 37.8 µM), for the others: top-dose activity change, negative = inhibition, actives largely listed as inhibitors; calls by dose curve; tested in HEK293 cells; also: potency is read from the fitted curve at half-maximal effect; % is scaled to controls: 0 for no effect and ±100 for the full control effect
Numbers without * were called inactive; ? = inconclusive; . = no result given; + = active, no number; ! = not confirmed by another sample; [ ] = remark or other dose.

SMILES	Shiga inhibitor	AMA1-RON2 inh	CHX counter	Lassa entry inh	Marburg entry inh
N#CC(C#N)=Cc1ccc(O)cc1	+!	.	20	.	.
CCOC(=O)CCCCCC(=O)Nc1ccc2c(c1)C(=O)N([C@@H](C)CO)C[C@H](C)[C@H](CN(C)C(=O)c1ccccc1)OCCCC[C@H](C)O2	.	-2%	.	.	.
CC1CCCc2sc3nc(NCc4ccco4)n4ncnc4c3c21 (stereo unspecified)	55	-6%	24*	-4%	?
Cc1c(Cl)cccc1Nc1nc(NCCO)c2ccccc2n1	45*	-5%	16*	?	7.9µM*
Cc1cc(C)nc(N2CCC(C(=O)Nc3cccc(C(F)(F)F)c3)CC2)n1	-11	2%	-3	-13%	?
Cc1ccc2c(CN3CCC(C)CC3)cc(=O)oc2c1C	123*	2%	55*	.	.
CCC(=O)Nc1ccc2c(c1)ncn2-c1ccccc1OC	24	10%	7	11%	?
COc1ccc(N2CCN(c3n[nH]c(N)n3)CC2)cc1	-3	-15%	6	-2%	10%[46.1 µM]
Cc1cc(C)c2c(N)c(C(=O)N/N=C/c3cccnc3)sc2n1	43	6%	43*	-2%	?
CCN=C1S/C(=C\c2ccc(OC)c(OCC)c2)C(=O)N1CC	-16	.	-2	12%	0%
O=C(Nc1nc2cc3c(cc2s1)OCCO3)c1cccs1	13	13%	27*	.	.
COCCCNC(=O)C1Cc2cc(S(=O)(=O)N3CCCC3)ccc2N1C(C)=O (stereo unspecified)	8	14%	1	-4%[46.1 µM]	?
O=C1CCc2cc(S(=O)(=O)Nc3ccccc3)cc3c2N1CC3	.	13%	.	-23%[46.1 µM]	11%
CC(=O)c1ccc(NC(=O)c2cccs2)cc1	125*	1%	54*	-12%	-16%
O=C(Nc1ccc(N=Nc2ccccc2)cc1)c1ccccc1Cl	73*	-8%[2.32 µM]	27*	?	?
Nc1ccc(C(=O)OCC(=O)N2CCOCC2)cc1[N+](=O)[O-]	57*	5%	31*	25%	4%
Cc1ccc(NC(=O)c2ccc3ncsc3c2)cc1S(=O)(=O)N(C)C	146*	.	70*	.	.
Cc1cccc(-c2nnc(-c3ccccc3)o2)c1	56*	36%	33*	0%	28%
Oc1c(C=NCc2ccncc2)sc2ccccc12	84*	88%	47*	21%	13%
CCC(=O)N1c2ccccc2CC1C(=O)NCc1ccccc1Cl (stereo unspecified)	.	.	.	1%[46.1 µM]	.
Cc1cc2n(n1)C(c1ccccc1)CC(c1ccc(Br)cc1)=N2 (stereo unspecified)	29*	57%	37*	-1%	-34%
CC(=O)Nc1ccc(NC(=O)C/C(C)=N/NC(=O)c2cccc3ccccc23)cc1	-2	86%	-3	9%	4%[46.1 µM]
Cc1ccc2nc(/C(C#N)=C\c3cc(O)ccc3[N+](=O)[O-])[nH]c2c1	33	21%	36*	1%	25%[46.1 µM]
BrC(/C=C\c1ccccc1)=N/Nc1nc(N2CCOCC2)nc(N2CCOCC2)n1	2	10%	2	4%	?
Cc1nc(SCC(=O)Nc2ccc(F)cc2)c(C#N)c(C)c1CC(=O)c1ccc(Br)cc1	-13	-12%	-1	11µM*	?
SMILES	Shiga inhibitor	AMA1-RON2 inh	CHX counter	Lassa entry inh	Marburg entry inh
O=C(/C(=N\Nc1ccc([N+](=O)[O-])cc1)Sc1nnnn1-c1ccccc1)c1ccccc1	-12	16%	-2	12%	0.89µM*
CN(C)c1ccc(/C=N/NC(=O)c2ccccc2Cl)cc1	10	-12%	35*	?	?
C(=N\n1cnc2ccccc21)/c1cccnc1	58	-5%	19*	?	3%
O=C(c1ccccc1)c1coc2ccc(O)c(CN3CCOCC3)c12	22	0%	16	9%	-32%
COc1ccc(/C=N/N=C2/CC(C)(C)Cc3n[nH]c(=O)cc32)cc1	36*	-13%	19	-2%[46.1 µM]	-1%[46.1 µM]
COC(=O)C1(C(=O)OC)C[C@H](c2ccc(OC)cc2)N(Cc2ccccc2OC)[C@@H]1c1cccs1	.	-13%	.	.	.
O=C(N/N=C/c1cccnc1)c1[nH]ncc1Br	50*	30%	37*	.	?
O=C1C(Nc2ccc(O)cc2)=C/C(=N/S(=O)(=O)c2cccs2)c2ccccc21	20	25µM*	21*	3.5µM*	2.5µM*
COc1ccc(NC(=O)/C=C/c2ccccc2[N+](=O)[O-])c(OC)c1	2	-17%	12	15%	-15%
COc1ccccc1/C=N/NC(=O)CSc1ccc2ccccc2n1	70*	6%	25*	-10%[46.1 µM]	?
CC(C)COc1ccc(C(=O)N2CCCCC2CCN2CCOCC2)cc1 (stereo unspecified)	.	.	.	-7%[46.1 µM]	-3%[46.1 µM]
COc1ccc(SCCN2CCN(CCc3ccccc3)CCC2=O)cc1	0	.	15	.	.
Cc1cccc(N2CCc3c2nc2ccc(Br)cc2c3N)c1	43	-4%	16*	10%	?
COc1cc(/C=C(\C#N)c2nc3ccc(C)cc3[nH]2)c([N+](=O)[O-])cc1OC	8	-9%	-1	?	?
CC(C)OC(=O)CSc1ncnc2c1cnn2-c1ccccc1	-4	1%	1	16%	-4%
O=C(CCCOc1ccccc1)Nc1ccc2c(c1)OCCO2	65	6%	48*	1%	37%
CC(Oc1ccc(Cl)cc1)C(=O)Nc1ccccc1N1CCOCC1 (stereo unspecified)	.	-20%	.	?	13µM*
Cc1ccc(NC(=O)C2CCN(S(=O)(=O)c3ccc4[nH]c5c(c4c3)CCCCC5)CC2)cc1	.	.	.	-7%[46.1 µM]	.
O=C(Nc1ccccc1Cl)ON=C1c2ccccc2-c2ccccc21	45*	-5%	23*	26%	?
CN1C(=O)C(=Cc2ccc(OCC(=O)Nc3ccccc3)cc2)C(=O)N(C)C1=O	75*	-16%	50*	-11%	3%
O=C(CN1C(=O)c2ccccc2S1(=O)=O)c1ccc2c(c1)OCCCO2	-27	11%	-11	?	?
O=C1/C(=C/c2cccnc2)CCc2c1[nH]c1ccccc21	68*	3%	48*	-22%	?
O=C(CN1C(=O)c2ccccc2S1(=O)=O)c1ccc(F)cc1	-12	-18%	-6	.	.
O=C(c1cc2cc([N+](=O)[O-])ccc2s1)N1CCCCC1	35	-4%	28*	.	.
COc1cc(C(=O)NCc2ccc3c(c2)CCN3C(=O)c2ccc(Cl)cc2)cc(OC)c1OC	.	.	.	-16%[46.1 µM]	.
CN(C)CCCN1C(=O)C(=O)/C(=C(/O)c2ccc3c(c2)OCCO3)C1c1ccco1 (stereo unspecified)	-3	.	1	.	.
N#C/C(=N\Nc1cccc2ccccc12)c1nnc2n1CCCCC2	3	35%	14*	.	8%
